Assay outcomes deposited in PubChem BioAssay by several laboratories.
The list is not random: actives were taken first. Their share in the collection is about 3.5%.
FadD28 FP inh – inhibitors of FadD28 bisubstrate probe binding, primary screen, biochemical, fluorescence polarization, single point; Mycobacterium tuberculosis FadD28 fatty-acid-AMP ligase; inhibition, % at 12.5 µM; actives 0.22% (n = 360,000); in the data active = inhibition above about 8.5%, passing the limit was not always enough
Mtb FBA inh – Mtb FBA enzyme inhibitors, primary screen, biochemical, fluorescence, strain H37Rv; Fructose-bisphosphate aldolase (Mycobacterium tuberculosis (strain ATCC 25618 / H37Rv)), …; inhibition, % at 1 µM; actives 2.3% (n = 360,000); purified M. tuberculosis FBA, fluorescence read-out; in the data active = inhibition above about 27%;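 note: 0% = vehicle and 100% = reference inhibitor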
Rv3671c inh – Rv3671c serine protease inhibitors, primary screen, biochemical, fluorescence polarization, M. tuberculosis H37Rv; P9WHR9; inhibition, % at 5.96 µM; actives 0.048% (n = 320,000); AID 2606, 2010; in the data active = inhibition above about 38%;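 note: extracellular domain of Rv3671c used as enzyme; 0% = enzyme with DMSO and 100% = no enzyme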
GDH-TPI counter – GDH-TPI coupling enzyme inhibitors, primary screen, artefact control for M. tuberculosis FBA inhibitor project, biochemical, absorbance, full deck; GDH-TPI coupled enzyme counterscreen, NADH absorbance; inhibition, % at 4.8 µM; actives 1.2% (n = 360,000); in the data active = inhibition above about 30%;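 note: 0% = DMSO wells and 100% = wells lacking the enzyme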
Mtb UGM inh – M. tuberculosis UGM enzyme inhibitors, primary screen, biochemical, fluorescence polarization, single point; purified UGM, fluorescence polarization probe displacement; inhibition, % at 10 µM; AID 504406, 2011; UDP-galactopyranose mutase (Mycobacterium tuberculosis (strain ATCC 25618 / H37Rv)), …; actives 0.06% (n = 320,000); in the data active = inhibition above about 10%, passing the limit was not always enough
Target sequence (P9WIQ1 whole entry, looked up): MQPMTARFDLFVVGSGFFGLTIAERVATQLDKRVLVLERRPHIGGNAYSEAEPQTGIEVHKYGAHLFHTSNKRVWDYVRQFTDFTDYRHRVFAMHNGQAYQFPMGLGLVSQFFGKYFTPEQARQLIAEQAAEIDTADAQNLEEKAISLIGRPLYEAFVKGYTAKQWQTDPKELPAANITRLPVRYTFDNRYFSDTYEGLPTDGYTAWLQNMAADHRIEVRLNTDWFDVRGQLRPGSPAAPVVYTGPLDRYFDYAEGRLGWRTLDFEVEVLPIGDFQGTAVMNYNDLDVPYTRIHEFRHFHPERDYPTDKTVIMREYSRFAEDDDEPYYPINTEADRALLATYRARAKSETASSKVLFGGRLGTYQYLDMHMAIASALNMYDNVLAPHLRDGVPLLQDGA
Mtb hypoxia inh – PubChem AID 1159583; M. tuberculosis hypoxia-regulated fluorescent reporter, fluorescence; fluorescence inhibition, % (concentration not given with the values); actives 0.1% (n = 300,000); in the data active = fluorescence inhibition mostly above about 23%, no sharp cut-off; inactive = mostly below about 17%
* hit, by the source's call; . = not tested or not shown; + = active, no number.

SMILES | FadD28 FP inh | Mtb FBA inh | Rv3671c inh | GDH-TPI counter | Mtb UGM inh | Mtb hypoxia inh
CC(C1CC2CCC1C2)n1c(COc2ccccc2F)nnc1SCC(N)=O (stereo not given) | 1.3 | + | -0.3 | -5.3 | -2.8 | .
CCOc1cc(C=NNc2cc(C)nc(-n3nc(C)cc3C)n2)ccc1O | . | . | . | . | . | 39.4*
COc1cc(C(=O)ON=C2C=C(C)C(=O)C=C2C)cc(OC)c1OC | . | . | . | . | . | 7.9
COc1ccc(C=NN(Cc2ccccc2)c2ccccc2)cc1O | . | . | . | . | . | 10.1
CCc1nc2ccc(C(=O)NCCc3ccccc3OC)cc2nc1CC | -0.9 | 0.1 | -7.3 | 5.2 | 3.1 | 3.3
Nc1c(S(=O)(=O)c2cccs2)c2nc3ccccc3nc2n1CCc1ccccc1 | . | . | -22.4 | . | 1.1 | -5.4
CCc1nnc(NS(=O)(=O)c2ccc(NC(=O)/C=C/c3ccc(OC)cc3OC)cc2)s1 | -17.4 | 3.7 | -64.4 | 39.7* | 0.1 | 6.1
C/C=C(\C)c1nnc(NC(=O)c2ccco2)s1 | -4.0 | -1.9 | 6.8 | 33.2* | 0.9 | 7.2
CCC1(C)Cc2ccccc2-c2c1c(=O)n(-c1ccc(C)cc1)c1nnnn21 (stereo not given) | -1.3 | 5.3 | -1.1 | 2.3 | -0.7 | -10.9
CCOc1cc(C(=O)N/N=C/C(Br)=C/c2ccccc2)cc(OCC)c1OCC | -2.7 | -3.1 | -35.4 | 31.5* | 0.6 | .
O=C(NCC1CCCO1)c1cc(-c2ccncc2)nc2ccccc12 (stereo not given) | -2.1 | 1.0 | . | -1.4 | . | -4.1
C/C(=N\Nc1ccc(Cl)c(C(=O)O)c1)c1ccc[nH]1 | 27.7* | -0.7 | -1.8 | 19.4 | -0.7 | .
COc1ccc(C(=O)Cc2ccc3c(c2)OCO3)c(O)c1 | -1.3 | 0.6 | -2.0 | 6.4 | -1.8 | -1.1
CCCn1c(-c2ccc[nH]c2=O)nc2ccccc21 | -2.6 | 151.5* | 0.4 | 3.0 | -1.2 | 5.3
O=C(NCCc1ccccc1)c1nc2nc(-c3cccs3)cc(C(F)(F)F)n2n1 | -2.1 | + | -9.3 | 31.4* | -2.6 | -5.2
N#Cc1c(SCC(=O)Nc2ccc(Cl)cc2Cl)sc2c(O)cc(=O)[nH]c12 | 0.0 | 1.1 | -14.0 | 33.1* | 3.4 | -9.3
COC(=O)C1=CN(Cc2ccccc2)C=C(C(=O)OC)C1c1ccc(OC)c(OC)c1 | 0.2 | 2.6 | 3.8 | 8.9 | -0.9 | -7.8
O=C(N/N=C/c1ccncc1)c1cccs1 | -2.8 | -2.3 | 6.2 | 5.0 | -2.2 | .
CCCCN1C(=S)NCC1Cc1ccccc1 (stereo not given) | . | . | . | . | . | 14.4
CCOC(=O)C1CCN(C(=O)CCc2c(C)nc3ncnn3c2C)CC1 | -0.3 | -4.9 | 1.5 | 8.3 | 1.3 | 9.0
Cc1nc(Nc2ccc(S(N)(=O)=O)cc2)sc1C(=O)Nc1ccccc1 | -0.1 | 0.2 | 4.0 | 34.9* | 0.1 | -3.5
Cc1cc(OCC(=O)OC(C)C)c2c3c(c(=O)oc2c1)CCCC3 | -1.9 | 13.0 | 6.5 | 5.2 | -2.9 | 4.8
O=C(Nc1ccc(Cl)cc1)Nc1nnc(-c2ccncc2)s1 | -0.9 | 2.6 | -4.8 | 6.5 | -0.4 | -2.8
COc1ccc(/C=C2\CCCc3c2nc2ccccc2c3C(=O)O)cc1OC | . | . | 2.2 | . | 48.4* | .
CN(C)c1ccc(C(=O)Nc2cccc(S(=O)(=O)NC3=NCCCCC3)c2)cc1 | -2.3 | -1.5 | -1.6 | 30.8* | -2.4 | 5.9
SMILES | FadD28 FP inh | Mtb FBA inh | Rv3671c inh | GDH-TPI counter | Mtb UGM inh | Mtb hypoxia inh
O=S1(=O)CC/C(=N/Nc2ccccn2)c2cc(F)ccc21 | -0.6 | 0.7 | 8.4 | 32.9* | -0.9 | .
Cc1cc2cc(CN(Cc3ccco3)S(=O)(=O)c3c(C)ccc4nsnc34)c(=O)[nH]c2cc1C | -5.4 | -1.9 | -5.4 | 17.5 | 1.5 | -1.0
CN1CCN(c2cc(N3CCN(C(=O)c4ccco4)CC3)c3c4c(onc24)-c2ccccc2C3=O)CC1 | 1.1 | -1.9 | 3.0 | 9.6 | -0.1 | .
N#Cc1cc2c(=O)n3ccccc3nc2n(Cc2ccco2)c1=NC(=O)c1ccco1 | -1.4 | 167.8* | -9.1 | 16.2 | -1.4 | -5.7
COc1ccc(C(=O)NC2CCc3ccccc32)cc1OC1CCN(C(C)=O)CC1 (stereo not given) | -0.2 | -0.8 | 6.0 | 2.0 | 1.0 | 4.5
CCc1cccc2c(C(=O)CSc3nncn3-c3ccc(OC)cc3)c[nH]c12 | 13.7* | -3.8 | -6.2 | 13.1 | 0.4 | 9.0
NS(=O)(=O)c1ccc(N2N=C(c3ccccc3)CC2c2cccc(F)c2)cc1 (stereo not given) | -3.2 | + | 7.6 | 15.2 | -1.1 | -2.4
COCCn1c(C(=O)N2CCCC2)cc2c1CC1CN(C(=O)c3ccccc3)[C@@](Cc3ccc(F)cc3)(C(=O)OC)C21 (stereo not given in full) | . | . | . | . | . | 4.1
COc1ccc2oc(=O)c(C(=O)Nc3ccccc3O)cc2c1 | -4.1 | -8.2 | -0.8 | -0.3 | 0.9 | 6.5
